Results from PubChem BioAssay.
Active and inactive are the calls of the source. The rule behind the calls is not given here.

Test: P. aeruginosa biofilm formation inhibitors, primary screen, strain PAO1, LB-PBS medium, absorbance 600 nm (AID 1176); note: test concentration not given here
Settings: P. aeruginosa PAO1 growth/biofilm, A600, 12 h; higher = more signal

z-score, inactive:
[N-]=[N+]=Nc1ccccc1[C@H]1OC(c2ccc(OCCCO)cc2)=N[C@@]1(Cc1ccccc1)C(=O)N1CCOCC1 0.948
CN1C(=O)C2C=CC(C(O)c3ccccc3)N(N3CCCCC3)C2C1=O (stereo not given) 0.462
C=CCC(OC(C)=O)[C@@H]1[C@@H](N(Cc2ccc(-c3ccccc3)cc2)C(=O)Cc2ccc(F)cc2)c2cc(OCCCO)ccc2N1C(=O)c1ccc2ccccc2c1 (stereo not given in full) 0.0885
COc1cc(CO)cc(I)c1O[C@H]1C=C(C(=O)NCCO)C[C@@H](N(C(=O)c2cc3ccccc3oc2=O)C2CCCCCC2)[C@@H]1O -0.377
CCCNC(=O)[C@@]1(Sc2ccc(C)cc2)CC(=O)N(Cc2ccccc2C(F)(F)F)[C@@H]1c1ccc(CO)cc1I 0.298
NC(=O)[C@@H]1[C@H]2C(=O)O[C@H](c3ccccc3)[C@H](c3ccccc3)N2[C@H](c2ccc(OCCO)cc2)[C@@]12C(=O)Nc1ccc(C#CC3=CCCCC3)cc12 1.82
COCCCNC(=O)[C@@]1(Cc2ccccc2)N=C(c2ccc(OCCCO)cc2)O[C@H]1c1ccccc1CN=[N+]=[N-] 0.95
Cc1ccc(C2C3C(=O)CC4C(=O)N(c5ccccc5)C(=O)C4C3CN2S(=O)(=O)c2ccc(C)cc2)cc1 (stereo not given) 0.201
O=C(NC1CC1)[C@@H]1c2ccccc2C(=O)N(Cc2cc(F)cc(C(F)(F)F)c2)[C@H]1c1ccc(CO)cc1 0.373
COc1cc2c(cc1O)C(c1cccs1)N(Cc1cccc(OC(F)(F)F)c1)CC2 (stereo not given) -0.0623
CCOC(=O)C1=CC[C@@H](c2ccccc2)N(S(=O)(=O)c2ccc(C)cc2)[C@H]1c1ccc(CC)cc1 0.806
CN1CCC(CCCO)=CC1c1cccs1 (stereo not given) -0.377
CCCCCN1CC=CC23O[C@@H]4C=CCOC(=O)[C@@H]4[C@H]2C(=O)N(C(C)CO)[C@@H]3C1=O (stereo not given in full) 0.77
Cc1ccc(S[C@]2(C(=O)NCC(C)C)CC(=O)N(Cc3cc(C(F)(F)F)cc(C(F)(F)F)c3)[C@@H]2c2ccc(CO)cc2)cc1 0.559
CC1CC/C=C\[C@H]2OC34C=CCN(Cn5nnc6ccccc65)C(=O)[C@H]3N(CCCCCO)C(=O)[C@@H]4C2C(=O)O1 (stereo not given in full) 0.193
COc1ccc([Si](C)(C)[C@@H]2[C@@H](CCO)O[C@]3(C(=O)N(Cc4cccc(N5CCOC5=O)c4)c4ccccc43)[C@H]2C)cc1 2.95
CCCCN1CC=CC23O[C@@H]4C=CCCOC(=O)C4[C@H]2C(=O)N(CCCCCO)[C@@H]3C1=O (stereo not given in full) -0.332
COc1ccc(CCNC(=O)[C@@]2(C)c3ccccc3C(=O)N(c3ccc(C)cn3)[C@H]2c2ccc(CO)cc2)cc1 -0.301
COC(=O)[C@@]1(Cc2ccc(OC)cc2)[C@H]2c3cc(C(=O)N4CCCC4)n(Cc4nc5ccccc5[nH]4)c3C[C@H]2CN1C(=O)c1ccccc1 -0.222
[N-]=[N+]=NCc1ccccc1[C@@H]1OC(c2ccc(OCCCO)cc2)=N[C@]1(CCS(=O)(=O)c1ccccc1)C(=O)N1CCOCC1 0.19
CCOC(=O)C1=CC[C@H]2C(=O)N(c3ccccc3)C(=O)[C@@H]12 -0.417
COC(=O)[C@@]1(Cc2ccc(F)cc2)[C@H]2c3cc(C(=O)N(C)C)n(Cc4ccc(C)o4)c3C[C@H]2CN1C(=O)c1ccccc1 0.467
OCCCC1=CC(C2CC2)N(Cc2cccc(OC(F)(F)F)c2)CC1 (stereo not given) -0.517
CCOc1cc(C(O)C2C=CC3C(=O)N(c4ccccc4)C(=O)C3N2Nc2ccc(C(C)C)cc2)ccc1O (stereo not given) 0.779
CO[C@H]1O[C@H](CO)[C@@H](OC(=O)Nc2ccccc2)[C@@H]2OC(=O)[C@@H](Cc3ccc4ccccc4c3)C/C=C/C[C@H](Cc3ccc4ccccc4c3)C(=O)O[C@@H]12 0.509
CCOC(=O)C[C@H]1[C@H](OC(=O)c2ccc(C(=O)c3ccccc3)cc2)[C@@H](NC(=O)Cc2ccc(OC)cc2)c2cc(OCCCO)ccc2N1C(=O)c1ccc2ccccc2n1 0.207
C=CC[C@]1(C(=O)N2CCOCC2)N=C(c2ccc(OCCCO)cc2)O[C@H]1c1ccccc1N=[N+]=[N-] -0.167
NC(=O)[C@@H]1[C@H]2C(=O)O[C@H](c3ccccc3)[C@H](c3ccccc3)N2[C@H](c2ccc(O)cc2)[C@@]12C(=O)Nc1ccc(C#CC3=CCCCC3)cc12 0.802
COCCCNC(=O)[C@]1(Cc2ccccc2)N=C(c2ccc(OCCCO)cc2)O[C@@H]1c1ccccc1CN=[N+]=[N-] 1.8
CC(C)(C)OC(=O)CC[C@]1(C(N)=O)N=C(c2ccc(OCCCO)cc2)O[C@H]1c1ccccc1 0.55
O=C1C2C=CC(C(O)C=Cc3ccc([N+](=O)[O-])cc3)N(Nc3ccccc3F)C2C(=O)N1c1ccccc1 (stereo not given) 1.58
C=C(CCCC)/C(=C/C[C@@H](OC(C)=O)c1ccccc1OCCO)c1cc(C(=O)OC)ccc1OC 0.367
O=C1C2C=CC(C(O)c3ccc(F)cc3)N(Nc3ccc([N+](=O)[O-])cc3)C2C(=O)N1c1ccccc1 (stereo not given) 0.862
CC(=O)NCCCC[C@@H]1NC(=O)[C@H]2C[C@@H](C(=O)O)[C@@H](c3ccc(O)cc3)N2C1=O 0.711
COc1ccc([Si](C)(C)[C@H]2[C@H](CCn3cc([C@H](O)c4ccccc4)nn3)O[C@@]3(C(=O)N(C)c4ccccc43)[C@@H]2C)cc1 0.92
